Measurements: PubChem BioAssay AID1645838 (ICCB-Longwood Screening Facility, Harvard Medical School, 2021)
Values joined by “and” are separate entries in the source; they are usually repeats but may differ in a detail not shown here. Identical values can stand only once. In all, about 2,000 compounds went through this assay and about 100 (5%) were called active. No stated cut-off is given here; in the data, active means z-score above about 2; inactive means the rest. The full list was thinned out, with actives kept by preference. Where a structure was tested more than once in an assay, its records may differ in their call.

Test: modulators of mitochondrial supercomplex assembly, cell-based, luminescence, Hoechst nuclei count (AID 1645838);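 further: control cybrid cells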
Settings: Cells, luminescence/Hoechst cell count ratio, supercomplex reporter; for z-score: stronger effect = higher value; for cell count: measured here: cell number, Hoechst nuclei count
[1] = library stock concentration (final well concentration not given) 80 uM
[2] = library stock concentration (final well concentration not given) 400 uM
[3] = library stock concentration (final well concentration not given) 2 mM
[4] = library stock concentration (final well concentration not given) 10 mM
[5] = library stock concentration (final well concentration not given) 46 uM
[6] = library stock concentration (final well concentration not given) 278 uM
[7] = library stock concentration (final well concentration not given) 1.67 mM

COc1cc(=C2C=c3ccccc3=N2)[nH]c1=Cc1[nH]c(C)cc1C
z-score [1]: 0.065 (inactive)
z-score [2]: 2.07 (active)
z-score [3]: 3.14 (active)
z-score [4]: 1.08 (inactive)
cell count [1]: 5750
cell count [2]: 1640
cell count [3]: 1600
cell count [4]: 1560

Cc1cc(C)c(/C=C2\C(=O)Nc3ccccc32)[nH]1
z-score: -0.647 (inactive)
cell count: 5700

CCCC(NC(C)C(=O)N1C(C(=O)O)C[C@H]2CCCC[C@@H]21)C(=O)OCC (stereo not given in full)
z-score [1]: -0.394 (inactive)
z-score [2]: 0.104 (inactive)
z-score [3]: -0.276 (inactive)
z-score [4]: -0.453 (inactive)
cell count [1]: 5070
cell count [2]: 4880
cell count [3]: 5080
cell count [4]: 5340

CCCCCCCCC#CCC#CCC#CCCCC(=O)O
z-score: 0.153 (inactive)
cell count: 5310

CCCCC1C(=O)CC[C@H]2[C@@H]1CC(=O)[C@@H]2CCCCCCC(=O)O (stereo not given in full)
z-score: -0.162 (inactive)
cell count: 5440

CC/C=C\C/C=C\C/C=C\CCCCCCCC(=O)OCC
z-score: -0.911 (inactive)
cell count: 5260

NC(=O)Nc1sc(-c2ccc(F)cc2)cc1C(N)=O
outcome (library stock 10 mM): inactive; censored for cell count
z-score [5]: -0.164 (inactive)
z-score [6]: 0.156 (inactive)
z-score [7]: 1.6 (inactive)
cell count [5]: 6530
cell count [6]: 6190
cell count [7]: 4790

O=C(NC1CCN(CC(F)(F)F)CC1)c1ccc(-c2cccc(F)c2)nc1
z-score [5]: -0.25 (inactive)
z-score [6]: 0.0438 (inactive)
z-score [7]: -0.291 (inactive)
z-score [4]: -0.236 (inactive)
cell count [5]: 6960
cell count [6]: 6520
cell count [7]: 7210
cell count [4]: 7340

NC(=O)Nc1cc(-c2cccc(F)c2)sc1C(=O)NC1CCCNC1 (stereo not given)
outcome (library stock 400 µM): inactive; censored for cell count
outcome (library stock 2 mM): inactive; censored for cell count
outcome (library stock 10 mM): inactive; censored for cell count
z-score [1]: 0.798 (inactive) and 2.01 (active)
z-score [2]: 2.61 (active)
cell count [1]: 3580 and 3980
cell count [2]: 1750

Cc1cn(-c2cc(NC(=O)c3ccc(C)c(Nc4nccc(-c5cccnc5)n4)c3)cc(C(F)(F)F)c2)cn1
z-score [1]: -0.15 (inactive)
z-score [2]: -0.0425 (inactive)
z-score [3]: 0.192 (inactive)
z-score [4]: 1.64 (inactive)
cell count [1]: 5660
cell count [2]: 5720
cell count [3]: 5660
cell count [4]: 3260

Cc1ccc(NC(=O)c2ccc(CN3CCC(N(C)C)C3)c(C(F)(F)F)c2)cc1Nc1nccc(-c2cncnc2)n1 (stereo not given)
z-score [1]: 0.0204 (inactive)
z-score [2]: 0.323 (inactive)
z-score [3]: 1.69 (inactive)
z-score [4]: 4.49 (active)
cell count [1]: 5990
cell count [2]: 5640
cell count [3]: 4410
cell count [4]: 2490

Cc1ccc(NC(=O)c2ccc(CN3CCN(C)CC3)cc2)cc1Nc1nccc(-c2cccnc2)n1
z-score [1]: -0.201 (inactive)
z-score [2]: -0.672 (inactive)
z-score [3]: -0.269 (inactive)
z-score [4]: -0.486 (inactive)
cell count [1]: 4460
cell count [2]: 4540
cell count [3]: 4320
cell count [4]: 4680
